According to PubChem BioAssay (Tox21):
Records with an inconclusive call do not appear. Calls of active or inactive are those of the source. Unless noted, calls come from the whole dose curve; as a rule, active = well fitted curve in the direction sought with a large enough effect in the repeat runs; inconclusive = weak or mixed curves; inactive = no such curve, though single readings can be large; an effect the other way counts as inactive or inconclusive.

What was measured:
[1] = qHTS assay to identify small molecule agonists of the vitamin D receptor (VDR) signaling pathway - cell viability counter screen (AID 743224); note: series mostly up to about 63 µM; % is set by controls: 0 for no effect and ±100 for the full control effect; nearly all actives have a fitted effect of over 50% in size
Procedure, shortened: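 Luminescence from CellTiter-Glo, read after 30 min at room temperature, reports viability of VDR-bla cells treated with compounds for 16 h at 37C in the wells used for the beta-lactamase FRET read.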

[2] = qHTS assay to identify small molecule antagonists of the vitamin D receptor (VDR) signaling pathway - cell viability counter screen (AID 743225); note: % is set by controls: 0 for no effect and ±100 for the full control effect; nearly all actives have a fitted effect of over 50% in size
Procedure, shortened: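 Read-out: CellTiter-Glo luminescence measured 30 min after reagent addition at room temperature. Cells were VDR-bla HEK 293T exposed 16 h at 37C, 5% CO2, to compound with 3 nM final calcitriol agonist.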

[3] = qHTS assay to identify small molecule agonists of the NFkB signaling pathway (AID 1159509; active = well fitted curve in the direction sought with a large enough effect in the signal ratio in the repeat runs, not every such curve was filed as active; the % refers to the signal ratio; note: series mostly up to about 61 µM; % is set by controls: 0 for no effect and ±100 for the full control effect)
Procedure, shortened: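 NFkB-bla ME-180 cells with a beta-lactamase reporter under an NF-kB response element were plated overnight, treated with compounds in DMSO for 5 hr at 37 C, then loaded with FRET substrate for 1.5 hr at room temperature.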

[4] = qHTS assay to identify small molecule agonists of the NFkB signaling pathway - cell viability counter screen (AID 1159515; calls by dose curve; note: series mostly up to about 61 µM; % is set by controls: 0 for no effect and ±100 for the full control effect; nearly all actives have a fitted effect of over 55% in size)
Procedure, shortened: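 Luminescence from CellTiter-Glo (30 min, room temperature) gives viability, measured in the same wells as the beta-lactamase reporter read. Cells were NFkB-bla ME-180, 2,000 per well, treated 5 hr with compounds.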

[5] = qHTS assay to identify small molecule agonists of the endoplasmic reticulum stress response signaling pathway (AID 1159516; active = well fitted activation curve with a large enough effect in the signal ratio in the repeat runs, not every such curve was filed as active; the % refers to the signal ratio; note: % is set by controls: 0 for no effect and ±100 for the full control effect)
Procedure, shortened: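 Read-out is beta-lactamase cleavage of a FRET substrate (405 nm excitation; 460 and 530 nm emissions) in ESRE-bla HeLa cells after a 5 hr compound exposure at 37 C. Substrate incubation ran 2 hr at room temperature.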

[6] = qHTS assay to identify small molecule agonists of the endoplasmic reticulum stress response signaling pathway - cell viability counter screen (AID 1159517; calls by dose curve;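 note: HeLa cells carrying an ER stress response element beta-lactamase reporter; series mostly up to about 61 µM; % is set by controls: 0 for no effect and ±100 for the full control effect; nearly all actives have a fitted effect of over 50% in size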)
Procedure, shortened: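 Cells, HeLa ESRE-bla; density, 1,500/well; dosing, 5 hr at 37 C, 5% CO2; readout, CellTiter-Glo luminescence after 30 min RT.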

[7] = qHTS assay to identify small molecule antagonists of the retinoid-related orphan receptor gamma (ROR-gamma) signaling pathway - cell viability counter screen (AID 1159520); note: % is set by controls: 0 for no effect and ±100 for the full control effect; nearly all actives have a fitted effect of over 50% in size
Procedure, shortened: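 Cytotoxicity was read from cellular ATP (CellTiter-Glo luminescence) after 16 hr at 37 C with 1 uM doxycycline induction. The inducer was added 2 hr after compound transfer to Tet-on ROR gamma CHO cells.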

[8] = qHTS assay to identify small molecule agonists of the AP-1 signaling pathway - cell viability counter screen (AID 1159525; calls by dose curve; note: nearly all actives have a fitted effect of over 55% in size)
Procedure, shortened: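 Luminescent ATP readout (Cell Titer Glo, 30 min RT), normalised to DMSO and tetra n-octyl ammonium bromide controls. Cells were ME-180 AP-1-bla in 0.5% dialyzed FBS Opti-MEM, with a 5 h, 37 °C compound exposure.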

[9] = qHTS assay to identify small molecule agonists of the AP-1 signaling pathway (AID 1159526; calls by dose curve; note: potency is the fitted concentration of half-maximal effect; for activation: % is set by controls: 0 for no effect and ±100 for the full control effect)
[10] = target: Retinoic acid receptor RXR-alpha (Homo sapiens) (UniProt P19793); assay: qHTS assay to identify small molecule agonists of the RXR signaling pathway (AID 1159527; calls by dose curve; note: nearly all actives have a fitted effect of over 35% in size; note: potency is the fitted concentration of half-maximal effect; for activation: % is set by controls: 0 for no effect and ±100 for the full control effect)
Sequence of Retinoic acid receptor RXR-alpha (Homo sapiens) (P19793 whole entry, looked up): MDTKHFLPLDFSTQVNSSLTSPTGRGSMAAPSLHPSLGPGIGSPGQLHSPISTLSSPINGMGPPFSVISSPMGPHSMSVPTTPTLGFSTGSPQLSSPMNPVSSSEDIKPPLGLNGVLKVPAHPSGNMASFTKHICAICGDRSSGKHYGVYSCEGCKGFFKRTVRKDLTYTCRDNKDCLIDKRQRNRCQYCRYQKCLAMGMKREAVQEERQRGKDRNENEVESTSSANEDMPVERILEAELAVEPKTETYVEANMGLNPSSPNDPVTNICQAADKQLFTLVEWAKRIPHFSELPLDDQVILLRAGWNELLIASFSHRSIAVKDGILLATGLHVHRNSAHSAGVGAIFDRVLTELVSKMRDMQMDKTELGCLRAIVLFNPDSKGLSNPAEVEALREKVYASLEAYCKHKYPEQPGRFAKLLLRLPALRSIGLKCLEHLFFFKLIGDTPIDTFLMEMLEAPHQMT
Procedure, shortened: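 Read-out: beta-lactamase FRET ratio (405 nm excitation, 460 and 530 nm emission) after 2 hr substrate loading at room temperature. Cells were RXR-alpha-UAS-bla HEK 293T treated with compounds for 16 hr in 2% charcoal-stripped FBS medium.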

[11] = qHTS assay to identify small molecule agonists of the RXR signaling pathway - cell viability counter screen (AID 1159529); note: nearly all actives have a fitted effect of over 50% in size; note: potency is the fitted concentration of half-maximal effect
Procedure, shortened: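 HEK 293T RXRa-bla cells, 2% CS-FBS; 5 h settle; cpd 16 h 37 C, 5% CO2; CellTiter-Glo 30 min RT, luminescence. Tetraoctyl ammonium bromide as positive control.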

[12] = qHTS assay to identify small molecule antagonists of the retinoid acid receptor (RAR) signaling pathway - cell viability counter screen (AID 1159551); note: % is set by controls: 0 for no effect and ±100 for the full control effect; nearly all actives have a fitted effect of over 35% in size
Procedure, shortened: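 Luminescent ATP quantitation (CellTiter-Glo) gave cell viability in C3RL4 cells exposed to test chemicals for 6 h at 37 C alongside 1 uM final retinol.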

[13] = qHTS assay to identify small molecule antagonists of the retinoic acid receptor (RAR) signaling pathway (AID 1159552)
Procedure, shortened: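 Cells of the C3RL4 line were seeded, incubated overnight, then dosed with compounds in DMSO followed immediately by retinol (1 uM final). Six hours later luciferase detection reagent went in; signal was measured after 30 min at RT.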

[14] = qHTS assay to identify small molecule agonists of the retinoic acid receptor (RAR) signaling pathway (AID 1159553); note: potency is the fitted concentration of half-maximal effect
Procedure, shortened: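 Luminescence from a RARE-driven luciferase reporter in C3RL4 cells served as the read-out, measured after 30 min with detection reagent at room temperature. Compounds in DMSO were applied for 6 hr at 37 C following overnight seeding.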

[15] = qHTS assay to identify small molecule antagonists of the estrogen related receptor (ERR) signaling pathway from Tox21 library - cell viability counter screen (AID 1224834); note: % is set by controls: 0 for no effect and ±100 for the full control effect; nearly all actives have a fitted effect of over 30% in size
Procedure, shortened: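 Fluorescence from CellTiter-Fluor gives the viability read-out, taken 30 min after reagent addition. Before that, ERR cells seeded 6 h earlier were incubated with compounds for 17.5 h at 37 C.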

[16] = target: Nuclear receptor ROR-gamma (Homo sapiens) (UniProt P51449); assay: qHTS assay to identify small molecule antagonists of the retinoid-related orphan receptor gamma (ROR-gamma) signaling pathway (AID 1159521; note: nearly all actives have a fitted effect of over 50% in size; note: potency is the fitted concentration of half-maximal effect)
Procedure, shortened: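 CHO Tet-on RORγ, RORE-luc reporter. Cpd 2 h pre-incubation, then dox hyclate 1 uM final, 16 h, 37 C/5% CO2. ONE-Glo luminescence; decrease = antagonist.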

CN1CCN(c2c(F)cc3c(=O)c(C(=O)O)cn(CCF)c3c2F)CC1
inactive: Potency [1] | Potency [2] | outcome [3] | outcome [4] | outcome [5] | outcome [6] | Potency [7] | outcome [8] | Potency [9] | Potency [10] | Potency [11] | outcome [12] | Potency [13] | Potency [14] | Potency [15]

O=C1CCCc2ccccc21
active: Potency [10] 6.99 µM
inactive: Potency [1] | Potency [2] | outcome [3] | outcome [4] | outcome [5] | outcome [6] | Potency [7] | outcome [8] | Potency [9] | Potency [11] | outcome [12] | Potency [13] | Potency [14] | Potency [15]

CCOc1ccc(NC(N)=O)cc1
inactive: Potency [1] | Potency [2] | outcome [3] | outcome [4] | outcome [5] | outcome [6] | Potency [7] | outcome [8] | Potency [9] | Potency [10] | Potency [11] | outcome [12] | Potency [13] | Potency [14] | Potency [15]

Cc1cc(NS(=O)(=O)c2ccc(N)cc2)nc(C)n1
inactive: Potency [1] | Potency [2] | outcome [3] | outcome [4] | outcome [5] | outcome [6] | Potency [7] | outcome [8] | Potency [9] | Potency [10] | Potency [11] | outcome [12] | Potency [13] | Potency [14]

CCCCCCCCCCCCOCCOS(=O)(=O)O
inactive: outcome [3] | outcome [4] | outcome [5] | outcome [6] | Potency [7] | Potency [16] | outcome [12] | Potency [13] | Potency [14]
active: Potency [11] 19.5 µM

O=C(CC(=O)C(F)(F)F)c1ccccc1
active: Potency [14] 22 µM
inactive: Potency [1] | Potency [2] | outcome [3] | outcome [4] | outcome [5] | outcome [6] | Potency [7] | Potency [16] | outcome [12] | Potency [13]

Cc1ccc([N+](=O)[O-])cc1Cl
inactive: Potency [2] | outcome [3] | outcome [4] | outcome [5] | outcome [6] | Potency [7] | outcome [8] | Potency [9] | Potency [10] | Potency [11] | outcome [12] | Potency [13] | Potency [14]

O=C(O)c1ccccc1Nc1cc(Cl)ccc1C(=O)O
inactive: outcome [3] | outcome [4] | outcome [5] | outcome [6] | activity, negative = cytotoxicity [7] -2.84% [at 19 µM] | activity change, negative = inhibition [16] -10.7% [at 19 µM] | activity change, negative = cytotoxicity [11] -23.8% [at 15.8 µM] | activity change, negative = cytotoxicity [12] -3.95% [at 19 µM] | activity, negative = inhibition [13] -145% [at 19 µM] | viability change, negative = cytotoxic [15] -1.64% [at 19 µM]

CCCCCCC
inactive: Potency [1] | Potency [2] | outcome [3] | outcome [4] | outcome [5] | outcome [6] | Potency [7] | outcome [8] | Potency [9] | Potency [10] | Potency [11] | outcome [12] | Potency [13] | Potency [14]

CN1[C@@H]2CC[C@H]1CC(OC(=O)c1c[nH]c3ccccc13)C2 (stereo partly specified)
inactive: Potency [1] | Potency [2] | outcome [3] | outcome [4] | outcome [5] | outcome [6] | Potency [7] | outcome [8] | Potency [10] | Potency [11] | outcome [12] | Potency [13] | Potency [14] | Potency [15]
active: Potency [9] 23.9 µM

CC(=O)OC1C2(C)CCC(C2)C1(C)C (stereo unspecified)
inactive: Potency [1] | Potency [2] | outcome [3] | outcome [4] | outcome [5] | outcome [6] | Potency [7] | outcome [8] | Potency [9] | Potency [10] | Potency [11] | outcome [12] | Potency [13] | Potency [14] | Potency [15]

CC(C)CCCCCCc1ccc(OCCOCCO)cc1
inactive: Potency [1] | Potency [2] | outcome [3] | outcome [4] | outcome [5] | outcome [6] | Potency [7] | outcome [8] | Potency [9] | Potency [10] | Potency [11] | outcome [12] | Potency [13] | Potency [14] | Potency [15]

O=C(O)c1cccc(Cl)c1Cl
inactive: Potency [1] | Potency [2] | outcome [3] | outcome [4] | outcome [5] | outcome [6] | Potency [7] | outcome [8] | Potency [9] | Potency [10] | Potency [11] | outcome [12] | Potency [13] | Potency [14] | Potency [15]

CCOC(=O)C1CC(=O)C(=C(O)C2CC2)C(=O)C1 (stereo unspecified)
inactive: Potency [2] | outcome [3] | outcome [4] | outcome [5] | outcome [6] | Potency [7] | Potency [16] | Potency [9] | outcome [12] | Potency [13] | Potency [14] | Potency [15]

ClC(Cl)Cl
inactive: Potency [1] | Potency [2] | outcome [3] | outcome [4] | outcome [5] | outcome [6] | Potency [7] | Potency [11] | outcome [12] | Potency [13] | Potency [15]
active: Potency [16] 48.2 µM

CN(CC1(C)CCCO1)S(=O)(=O)c1ccc(Cl)c(S(N)(=O)=O)c1 (stereo unspecified)
inactive: Potency [1] | Potency [2] | outcome [3] | outcome [4] | outcome [5] | outcome [6] | Potency [7] | outcome [8] | Potency [9] | Potency [10] | Potency [11] | outcome [12] | Potency [13] | Potency [14] | Potency [15]

CCCCC(=O)O[C@]1(C(=O)CO)[C@H](C)C[C@H]2[C@@H]3CCC4=CC(=O)C=C[C@]4(C)[C@@]3(F)[C@@H](O)C[C@@]21C
inactive: Potency [1] | Potency [2] | outcome [3] | outcome [4] | outcome [5] | outcome [6] | Potency [7] | outcome [8] | Potency [9] | Potency [10] | Potency [11] | outcome [12] | Potency [13] | Potency [14]

CC(C)(C)c1ccc(OC(=O)c2ccccc2O)cc1
active: Potency [11] 49 µM | Potency [14] 1.09 µM
inactive: outcome [3] | outcome [4] | outcome [5] | outcome [6] | Potency [7] | Potency [16] | outcome [12] | Potency [15]

COC(=O)c1ccc2cc(C(=O)OC)ccc2c1
inactive: Potency [2] | outcome [3] | outcome [4] | outcome [5] | outcome [6] | activity, negative = cytotoxicity [7] -0.583% [at 19 µM] | activity change, negative = inhibition [16] 0.445% [at 19 µM] | activation [10] 0.118% [at 15.8 µM] | activity change, negative = cytotoxicity [11] -6.68% [at 15.8 µM] | activity change, negative = cytotoxicity [12] 0.0867% [at 19 µM] | activity, negative = inhibition [13] -32% [at 19 µM]
